Among the test systems are SR leukemia; RPMI-8226 leukemia; OVCAR-8 ovarian; OVCAR-5 ovarian; OVCAR-4 ovarian; SK-OV-3 ovarian; IGROV1 ovarian; OVCAR-3 ovarian; HS 578T breast; NCI/ADR-RES ovarian; BT-549 breast; MDA-MB-435 melanoma; SW-620 colon; MCF7 breast; HCT-116 colon; HCC-2998 colon; KM12 colon; T-47D breast.
Assay in all cases: NCI-60 one-dose screen, 48 h (100 = growth as untreated, 0 = no growth, -100 = all killed)
Details in all cases: 10 µM unless noted

This note sets out measurements from PubChem BioAssay (NCI).

The structures appear in SMILES notation. The panel holds about 83,000 compounds, 20% with a hit somewhere; the sample as a whole holds those more often.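 Note: values are percent growth. 100 is the growth of untreated cells, values between 100 and 0 indicate rising inhibition; between -100 and 0 indicates cell death.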 A number with no mark means an inactive call. Calls of active or inactive are those of the source. How the source made its calls: active means growth percent below 10; inactive means the rest.

Regarding `CCN(CC)CC(=O)Nc1c(C)cc(C(=O)NN)cc1C`, the growth is 88.7% with SR leukemia; 120% in the assay with RPMI-8226 leukemia; 107% with OVCAR-8 ovarian; 103% with OVCAR-5 ovarian; 99.4% in the assay on OVCAR-4 ovarian; 98.7% with SK-OV-3 ovarian. Moreover, the growth was 88.9% in the assay with IGROV1 ovarian; 100% in the assay on OVCAR-3 ovarian; 91.1% in the assay on HS 578T breast; 98.5% in the assay on NCI/ADR-RES ovarian; 117% with BT-549 breast; 101% with MDA-MB-435 melanoma. Besides, the growth in the assay with SW-620 colon is 101%; in the assay with MCF7 breast, 98.3%; in the assay with HCT-116 colon, 102%; in the assay with HCC-2998 colon, 107%; with KM12 colon, 98.9%.

For `Clc1ccccc1CNc1c2ccccc2nc2ccccc12`, the growth with SR leukemia was 0.495% (active); in the assay on RPMI-8226 leukemia, -26.9% (active); with OVCAR-8 ovarian it was 23.8%; with OVCAR-5 ovarian, 32.6%; in the assay on OVCAR-4 ovarian, 13.1%; in the assay with SK-OV-3 ovarian, 54.9%. Also, the growth in the assay on IGROV1 ovarian was 17.8%; in the assay with OVCAR-3 ovarian, 53.6%; in the assay with NCI/ADR-RES ovarian, 23.8%; in the assay on T-47D breast it was 30.4%; with BT-549 breast it was 38.1%; with MDA-MB-435 melanoma it was 27.2%. Further, the growth is 9.61% (active) in the assay with SW-620 colon; -0.21% (active) in the assay with MCF7 breast; 8.1% (active) in the assay on HCT-116 colon; -17.2% (active) in the assay on HCC-2998 colon; 22% in the assay with KM12 colon.

Regarding `COc1cc([N+](=O)[O-])cc(OC)c1OC`, the growth with SR leukemia is 102%; in the assay with RPMI-8226 leukemia it was 96%; with OVCAR-8 ovarian, 109%; with OVCAR-5 ovarian it was 129%; with SK-OV-3 ovarian it was 118%; with IGROV1 ovarian, 100%. Moreover, the growth in the assay with OVCAR-3 ovarian is 108%; in the assay on HS 578T breast, 107%; in the assay with NCI/ADR-RES ovarian, 114%; with T-47D breast, 112%; in the assay with BT-549 breast, 108%; in the assay on MDA-MB-435 melanoma, 117%. The growth is 105% with SW-620 colon, 96.5% in the assay with MCF7 breast, 113% in the assay with HCT-116 colon and 107% in the assay on HCC-2998 colon.

As for `C=C1C(=O)O[C@H]2[C@H]1CC/C(COC(=O)NCc1[nH]nc3ccccc13)=C\CC[C@@]1(C)O[C@@H]21`, the growth in the assay on SR leukemia is 4.38% (active); in the assay with RPMI-8226 leukemia, -10.2% (active); with OVCAR-8 ovarian, 35.3%; with OVCAR-5 ovarian, 58.5%; in the assay with SK-OV-3 ovarian, 75.6%; in the assay on IGROV1 ovarian, -20.8% (active). Moreover, the growth with OVCAR-3 ovarian was 5.37% (active); in the assay on HS 578T breast, 62.5%; in the assay on NCI/ADR-RES ovarian, 85.7%; in the assay with T-47D breast, 37.4%; with BT-549 breast, 24.3%; in the assay on MDA-MB-435 melanoma, 37.3%. Further, the growth with SW-620 colon was -28.9% (active); with MCF7 breast, 17.9%; in the assay with HCT-116 colon, -80.7% (active); in the assay on HCC-2998 colon it was 87.5%.

Consider `COc1ccc2nc3ccccc3c(NCc3ccc(Cl)cc3)c2c1`, for which the growth is -29.6% (active) with SR leukemia; -44.9% (active) with RPMI-8226 leukemia; 29.7% with OVCAR-8 ovarian; 26.5% in the assay with OVCAR-5 ovarian; 24.5% with OVCAR-4 ovarian; 64% in the assay on SK-OV-3 ovarian. The growth was 16.3% in the assay with IGROV1 ovarian; 51% in the assay on OVCAR-3 ovarian; 22.9% in the assay on NCI/ADR-RES ovarian; 49.3% in the assay on T-47D breast; 50.2% with BT-549 breast; 24.1% in the assay with MDA-MB-435 melanoma. In addition, the growth in the assay with SW-620 colon is 12.8%; with MCF7 breast, -56.4% (active); in the assay on HCT-116 colon it was 6.81% (active); with HCC-2998 colon, -87.6% (active); with KM12 colon, 40.1%.

Regarding `COc1ccc2nc3cc(Cl)ccc3c(NC(=O)CSc3ccc(Cl)cc3)c2c1`, the growth was -10.1% (active) with SR leukemia; -41.4% (active) in the assay on RPMI-8226 leukemia; -63.8% (active) in the assay on OVCAR-8 ovarian; -87.2% (active) in the assay with OVCAR-5 ovarian; -96.8% (active) with OVCAR-4 ovarian; -94.2% (active) in the assay on SK-OV-3 ovarian. The growth was -91.5% (active) in the assay on IGROV1 ovarian; -96.4% (active) in the assay on OVCAR-3 ovarian; -65% (active) in the assay with NCI/ADR-RES ovarian; -79.6% (active) in the assay with T-47D breast; -98.7% (active) in the assay on BT-549 breast; -82.4% (active) in the assay on MDA-MB-435 melanoma. The growth in the assay with SW-620 colon is -80.4% (active); in the assay on MCF7 breast it was -60% (active); in the assay with HCT-116 colon, -94.4% (active); in the assay with KM12 colon, -75.4% (active).

As to `CC(C)(C)[Si](C)(C)OC1[C@@H](O[Si](C)(C)C(C)(C)C)[C@@H](CNC(=O)NC(=O)NC(=O)CI)O[C@H]1n1cnc2c(NC(=O)Nc3ccccc3)ncnc21` (some centres undefined), the growth in the assay with SR leukemia was 2.35% (active); with RPMI-8226 leukemia, 35.2%; in the assay with OVCAR-8 ovarian, -9.33% (active); in the assay on OVCAR-5 ovarian, 67.3%; with OVCAR-4 ovarian, 42.9%; in the assay on SK-OV-3 ovarian it was 92.6%. Moreover, the growth in the assay with IGROV1 ovarian is -65.4% (active); in the assay on OVCAR-3 ovarian it was -63.5% (active); with NCI/ADR-RES ovarian, 4.72% (active); with T-47D breast it was 87.5%; with BT-549 breast it was 97.3%; in the assay on SW-620 colon, 76.1%. The growth in the assay with MCF7 breast is 70.8%; in the assay on HCT-116 colon, 38.5%; in the assay with HCC-2998 colon it was 99.4%; in the assay with KM12 colon, 32.9%.

As to `CC(CN1CCN(CC(C)Nc2ccnc3cc(Cl)ccc23)CC1)Nc1ccnc2cc(Cl)ccc12` (centres undefined), the growth in the assay with SR leukemia was -44.1% (active); in the assay with RPMI-8226 leukemia it was -32.2% (active); in the assay on OVCAR-8 ovarian, 6.74% (active); in the assay on OVCAR-5 ovarian, 57.2%; in the assay on OVCAR-4 ovarian, 3.26% (active); in the assay with SK-OV-3 ovarian it was 97.2%. Also, the growth is 28.2% in the assay with IGROV1 ovarian; -7.9% (active) with OVCAR-3 ovarian; 9.67% (active) in the assay with HS 578T breast; 10.8% with BT-549 breast; -45.4% (active) in the assay on MDA-MB-435 melanoma; 5.03% (active) in the assay with SW-620 colon. The growth was 10.6% in the assay with MCF7 breast, -83.2% (active) in the assay on HCT-116 colon, -5.03% (active) in the assay on HCC-2998 colon and 19.8% with KM12 colon.

On to `CC[C@H](C)[C@H](N)C(=O)O`, for which the growth was 90.7% in the assay with SR leukemia; 104% in the assay with RPMI-8226 leukemia; 107% in the assay with OVCAR-8 ovarian; 97.7% in the assay on OVCAR-5 ovarian; 109% in the assay with OVCAR-4 ovarian; 107% in the assay with SK-OV-3 ovarian. The growth with IGROV1 ovarian was 106%; in the assay on OVCAR-3 ovarian, 111%; in the assay on NCI/ADR-RES ovarian it was 104%; with BT-549 breast, 108%; with MDA-MB-435 melanoma, 98.8%; in the assay with SW-620 colon, 103%. For the same compound, the growth with MCF7 breast was 103%; in the assay on HCT-116 colon, 115%; in the assay on HCC-2998 colon, 106%; in the assay with KM12 colon, 99.5%.

As for `CC(C)CCSc1nc(Nc2ccccc2)c(C#N)c(-c2ccc(F)cc2)n1`, the growth in the assay on SR leukemia is 37.4%; in the assay with RPMI-8226 leukemia it was 50%; in the assay with OVCAR-8 ovarian, 42.2%; with OVCAR-5 ovarian, 83.8%; with OVCAR-4 ovarian it was -18% (active); with SK-OV-3 ovarian it was 67.2%. Moreover, the growth is 33.5% in the assay on IGROV1 ovarian; 28.8% with OVCAR-3 ovarian; 56.8% in the assay on NCI/ADR-RES ovarian; 46.5% in the assay with T-47D breast; 79% in the assay on BT-549 breast; 82.5% in the assay with MDA-MB-435 melanoma. Besides, the growth in the assay on SW-620 colon was 46.5%; in the assay with MCF7 breast, 65.2%; with HCT-116 colon it was 24%; with HCC-2998 colon it was 83.1%; with KM12 colon, 84.8%.
